This is a sample that favours compounds with a hit; in the whole collection about 2.9% have one here.
ADAM17 inh: inhibits human ADAM17; AID 720648; inhibition, % at 6.95 µM; 370,000 compounds, 0.83% hits; P78536; recombinant ADAM17, EDANS/DABCYL FRET peptide cleavage;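 active = inhibition above the mean of compounds lying between control limits plus 3 SD, set per campaign, cut at about 8.5% in these data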;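 also: 0% = DMSO-only wells as the low control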
Target sequence (P78536 215-824 limits assumed): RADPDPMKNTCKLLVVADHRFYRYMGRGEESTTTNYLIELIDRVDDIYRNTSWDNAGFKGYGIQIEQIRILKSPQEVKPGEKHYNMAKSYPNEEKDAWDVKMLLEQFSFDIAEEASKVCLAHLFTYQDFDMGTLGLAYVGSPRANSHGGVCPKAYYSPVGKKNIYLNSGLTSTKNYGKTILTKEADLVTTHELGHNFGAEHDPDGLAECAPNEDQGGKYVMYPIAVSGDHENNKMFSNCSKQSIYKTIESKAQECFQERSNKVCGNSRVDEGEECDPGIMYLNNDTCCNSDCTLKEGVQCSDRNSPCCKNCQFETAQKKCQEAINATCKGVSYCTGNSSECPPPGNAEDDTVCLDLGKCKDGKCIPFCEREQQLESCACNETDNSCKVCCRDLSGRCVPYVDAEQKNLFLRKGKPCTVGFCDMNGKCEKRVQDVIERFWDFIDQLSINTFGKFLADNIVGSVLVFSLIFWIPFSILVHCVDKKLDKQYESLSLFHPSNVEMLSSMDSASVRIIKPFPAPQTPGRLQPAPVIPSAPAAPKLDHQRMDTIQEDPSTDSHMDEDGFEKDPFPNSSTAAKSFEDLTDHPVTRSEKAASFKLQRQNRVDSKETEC
KLK7 zymogen act: activators of human kallikrein-7 zymogen. purified proKLK7, EDANS-DABCYL substrate fluorescence; 100% is mature enzyme control, 0% vehicle. activation, % at 7 µM. 370,000 compounds, 0.9% hits. AID 652039;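 active = activation above the mean of all tested compounds plus 3 SD, computed per campaign excluding outliers beyond control limits, cut at about 13% in these data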
ADAM10 inh: ADAM10 inhibition, QFRET primary screen | recombinant ADAM10, EDANS/DABCYL FRET peptide cleavage, 3 h | inhibition, % at 7 µM | 370,000 compounds, 0.62% hits;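 active = inhibition above a per-campaign cutoff equal to the mean of compounds falling between control-based bounds plus 3 SD, cut at about 20% in these data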;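 also: 0% = DMSO wells while the 100% control is not disclosed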
PLC-beta3 inh: blocks human PLC-beta3 enzyme activity | Purified PLC-beta3, fluorogenic substrate, fluorescence | inhibition, % at 12.2 µM | 370,000 compounds, 0.18% hits | AID 720704; in the data active = inhibition above about 11%;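 also: 0% = median of compound wells on plate and 100% = full blocker control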
PLCg1 inh: PLC-gamma1 (human) inhibition, primary screen; 370,000 compounds, 0.84% hits; inhibition, % at 12.2 µM; P19174; AID 720700; purified PLC-gamma1, fluorogenic substrate, fluorescence; in the data active = inhibition above about 9.5%
proKLK7 act conf: proKLK7 activation, confirmation | shares compounds with KLK7 zymogen act | purified proKLK7, EDANS-DABCYL substrate fluorescence; scaled: vehicle 0, mature enzyme 100 | activation, % at 7 µM | 3,200 compounds, 68% hits | AID 686949;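 active = activation, as change over the incubation, above the mean of all tested compounds plus 3 SD, cut at about 13% in these data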
EDANS interfere: fluorescence interference counter-screen for KLK7 activators | shares compounds with KLK7 zymogen act | EDANS-DABCYL substrate fluorescence interference, no enzyme, 4 h; solvent 0%, active enzyme control 100% | activation, % at 7 µM | 3,200 compounds, 80% hits;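 active = activation above the all-compound mean plus 3 SD, ignoring values outside control-based bounds, cut at about 4.8% in these data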;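 also: value is the 4 h activation minus the activation read at time zero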
The depositor's hits bear a star.

What do the screens show for `CCOC(=O)[C@@]12CCCC3=C1N(CCC3)C(=O)[C@H]2CC(=O)N1CCN(C(=O)C2CC2)CC1`?
ADAM17 inh: -2.7; KLK7 zymogen act: 0.6; ADAM10 inh: -2.3; PLC-beta3 inh: 1.4; PLCg1 inh: 0.3

What do the screens show for `CCc1cc(=O)oc2c(CN3CCCC3)c(O)c(Cl)cc12`?
ADAM17 inh: inactive; KLK7 zymogen act: 83.2*; ADAM10 inh: inactive; PLC-beta3 inh: inactive; PLCg1 inh: inactive; proKLK7 act conf: 67.8*; EDANS interfere: 71.3*

Results for COc1ccc(CCNC(=O)CC(C)(C)CC2=NS(=O)(=O)c3ccccc3N2)cc1OC ?
ADAM17 inh: -1.2; KLK7 zymogen act: 0.2; ADAM10 inh: -2.0; PLC-beta3 inh: 3.6; PLCg1 inh: -1.5

How did CCC(C)NC(=O)c1cc2cc3ccc(OC)cc3nc2o1 (stereo not drawn) do in these assays?
ADAM17 inh: inactive; KLK7 zymogen act: 39.9*; ADAM10 inh: inactive; PLC-beta3 inh: inactive; PLCg1 inh: inactive; proKLK7 act conf: 44.0*; EDANS interfere: 63.1*

How did Cc1ccc(OCCOC(=O)CN2C(=O)NC3(CCCC3)C2=O)cc1 do in these assays?
ADAM17 inh: -6.9; KLK7 zymogen act: -0.1; ADAM10 inh: -4.4; PLC-beta3 inh: -6.2; PLCg1 inh: -0.8

Results for COc1ccc(C(C)=O)cc1COC(=O)c1ccc(C)c(S(=O)(=O)N2CCOCC2)c1 ?
ADAM17 inh: -3.5; KLK7 zymogen act: -0.1; ADAM10 inh: -14.1; PLC-beta3 inh: -8.5; PLCg1 inh: 3.7

What do the screens show for `O=C(O)CSC1CC(=O)N(c2ccc(Cl)c(Cl)c2)C1=O` (stereo not drawn)?
ADAM17 inh: 0.5; KLK7 zymogen act: -0.3; ADAM10 inh: 4.4; PLC-beta3 inh: -0.7; PLCg1 inh: 0.9

Results for CCOc1ccc(CCNC(=O)CN2C(=O)c3cccnc3Oc3ccc(C)cc32)cc1OCC ?
ADAM17 inh: 1.0; KLK7 zymogen act: -0.3; ADAM10 inh: 8.6; PLC-beta3 inh: 8.1; PLCg1 inh: 1.9

What do the screens show for `Cn1c(=O)c2cc(NC(=S)NC3CC3)ccc2n1C/C=C/c1ccccc1`?
ADAM17 inh: -142.8; KLK7 zymogen act: 10.6; ADAM10 inh: -488.6; PLC-beta3 inh: -179.7; PLCg1 inh: -129.0

How did COc1cc2c(cc1OC)CN(Cc1cc(=O)n3cc(C)ccc3n1)CC2 do in these assays?
ADAM17 inh: -246.1; KLK7 zymogen act: 32.7*; ADAM10 inh: inactive; PLC-beta3 inh: inactive; PLCg1 inh: inactive; proKLK7 act conf: 28.9*; EDANS interfere: 33.3*

How did COCCN1C(=O)/C(=C2/C(=O)N(CC(=O)Nc3ccccc3Cl)c3ccccc32)SC1=S do in these assays?
ADAM17 inh: -5.6; KLK7 zymogen act: 0.5; ADAM10 inh: -0.8; PLC-beta3 inh: -2.2; PLCg1 inh: 2.5

How did COc1ccccc1CNC(=O)CN1C(=O)c2cccc(N)c2C1=O do in these assays?
ADAM17 inh: -214.4; KLK7 zymogen act: 50.4*; ADAM10 inh: inactive; PLC-beta3 inh: inactive; PLCg1 inh: inactive; proKLK7 act conf: -0.8; EDANS interfere: 43.6*

What do the screens show for `O=C(NC(Cc1ccccc1)C(=O)N1CCN(c2ccccc2O)CC1)c1ccccc1` (stereo not drawn)?
ADAM17 inh: -3.9; KLK7 zymogen act: 0.5; ADAM10 inh: -6.0; PLC-beta3 inh: -6.5; PLCg1 inh: 4.2

How did O=C(C[C@@H]1C/C=C\C[C@H](Cc2ccc(F)cc2)C(=O)OC[C@@H](Cc2c[nH]c3ccccc23)NC1=O)NCCO do in these assays?
ADAM17 inh: -3.5; KLK7 zymogen act: 0.3; ADAM10 inh: -6.1; PLC-beta3 inh: -2.0; PLCg1 inh: -3.6

Results for COc1cccc2c1cc1c(=O)n(CC(=O)NCCCN3CCN(C)CC3)nc(C)n12 ?
ADAM17 inh: inactive; KLK7 zymogen act: 60.0*; ADAM10 inh: inactive; PLC-beta3 inh: inactive; PLCg1 inh: inactive; proKLK7 act conf: 82.8*; EDANS interfere: 76.4*

How did CCOC(=O)c1cnn(Cc2ccccc2)c1N do in these assays?
ADAM17 inh: 2.0; KLK7 zymogen act: -0.4; ADAM10 inh: 8.5; PLC-beta3 inh: 3.4; PLCg1 inh: 0.0

How did CCCCc1cc(=O)oc2c3c(cc(OCC(=O)NCCCO)c12)OC(C)(C)CC3 do in these assays?
ADAM17 inh: inactive; KLK7 zymogen act: 23.6*; ADAM10 inh: inactive; PLC-beta3 inh: inactive; PLCg1 inh: inactive; proKLK7 act conf: -33.0; EDANS interfere: -33.9

Results for Cn1c(-c2cc3ccc(OC(=O)C(C)(C)C)cc3oc2=O)nc2ccccc21 ?
ADAM17 inh: -273.1; KLK7 zymogen act: 34.4*; ADAM10 inh: inactive; PLC-beta3 inh: inactive; PLCg1 inh: inactive; proKLK7 act conf: 62.2*; EDANS interfere: 60.0*

How did CCCc1cc(=O)oc2c3c(cc(OCC(=O)NCc4ccccn4)c12)OC(C)(C)CC3 do in these assays?
ADAM17 inh: inactive; KLK7 zymogen act: -12.0; ADAM10 inh: inactive; PLC-beta3 inh: inactive; PLCg1 inh: inactive

How did O=C(O)c1cc2nccc(-c3ccco3)n2n1 do in these assays?
ADAM17 inh: -89.7; KLK7 zymogen act: 17.7*; ADAM10 inh: -243.2; PLC-beta3 inh: inactive; PLCg1 inh: -450.4; proKLK7 act conf: 23.1*; EDANS interfere: 22.2*

How did CC(=O)N(C(C)=O)c1ncnc2c1c(-c1ccc(Cl)cc1)nn2C(C)(C)C do in these assays?
ADAM17 inh: -86.3; KLK7 zymogen act: 27.3*; ADAM10 inh: -247.2; PLC-beta3 inh: -243.3; PLCg1 inh: -197.1; proKLK7 act conf: 27.5*; EDANS interfere: 29.7*

What do the screens show for `CC(CCN1CCC(C(O)(c2ccccc2)c2ccccc2)CC1)Oc1cccc(F)c1` (stereo not drawn)?
ADAM17 inh: 4.5; KLK7 zymogen act: 0.8; ADAM10 inh: 2.8; PLC-beta3 inh: 5.4; PLCg1 inh: 5.4

How did CC(=O)NCCNC(=O)Cn1nnc(-c2ccccc2)c1COc1ccc2ccccc2c1 do in these assays?
ADAM17 inh: 2.3; KLK7 zymogen act: 0.4; ADAM10 inh: 3.6; PLC-beta3 inh: 0.8; PLCg1 inh: 0.7

Results for Cc1cc(C)c2c(N)c(C(=O)NN3CC(=O)N(c4ccccc4F)CC3=O)sc2n1 ?
ADAM17 inh: -338.8; KLK7 zymogen act: 111.6*; ADAM10 inh: inactive; PLC-beta3 inh: inactive; PLCg1 inh: inactive; proKLK7 act conf: 39.7*; EDANS interfere: 41.8*

What do the screens show for `CC1(c2ccc(OC(F)F)cc2)NC(=O)N(CC(=O)Nc2ccc(OC(F)F)cc2)C1=O` (stereo not drawn)?
ADAM17 inh: 3.4; KLK7 zymogen act: 0.6; ADAM10 inh: 7.7; PLC-beta3 inh: -6.4; PLCg1 inh: -2.9

Source: PubChem
